# Compound activity (PubChem BioAssay)
# D3 antag = qHTS of D3 Dopamine Receptor Antagonist: qHTS; max response, negative = inhibition, %; D3R cells, DiscoveRx beta-arrestin luminescence, antagonist mode; hits give low values; AID 652054, 2013; 360,000 tested, 2.5% active; D(3) dopamine receptor (Homo sapiens), P35462; in the data active = max response below about -50%; inconclusive = no clear call, values can overlap the other calls; also: % is scaled to controls: 0 for no effect and ±100 for the full control effect
# Target sequence (P35462 whole entry, looked up): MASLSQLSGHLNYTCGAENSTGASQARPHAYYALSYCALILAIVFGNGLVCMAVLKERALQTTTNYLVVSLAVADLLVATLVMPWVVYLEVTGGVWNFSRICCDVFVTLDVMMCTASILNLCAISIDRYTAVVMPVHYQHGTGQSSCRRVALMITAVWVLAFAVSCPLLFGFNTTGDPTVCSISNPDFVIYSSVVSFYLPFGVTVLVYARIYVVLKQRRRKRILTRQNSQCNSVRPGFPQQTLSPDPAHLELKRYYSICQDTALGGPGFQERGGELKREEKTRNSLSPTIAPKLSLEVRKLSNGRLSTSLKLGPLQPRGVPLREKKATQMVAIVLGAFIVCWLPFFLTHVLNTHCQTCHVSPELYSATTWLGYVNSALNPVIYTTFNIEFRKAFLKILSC
#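 Cells expressing the human receptor were seeded at 1500 cells/well, incubated overnight at 37 degrees C in 5% CO2, then exposed to library compounds with dopamine controls for 90 minutes at 37 degrees C before luminescent detection.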
# DRD3 agonist = qHTS of D3 Dopamine Receptor Agonist: qHTS. D(3) dopamine receptor (Homo sapiens), P35462. D3R DiscoveRx beta-arrestin cells, luminescence, 90 min. max activation, %. 410,000 tested, 0.58% active. AID 652048, 2013; in the data active = max activation above about 30%; also: 0% is about no effect
#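 Agonist mode: compounds and dopamine controls were applied to plated cells for 90 min at 37 degrees C after an overnight attachment at 1500 cells/well. Luminescent read-out followed 30 - 60 minutes at room temperature with DiscoveRx detection reagent.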
# D1 ag = Allosteric Agonists of the Human D1 Dopamine Receptor: qHTS; HEK293 T-REx D1 cells, calcium flux, agonist mode; activation, % at 2 µM; 360,000 tested, 1% active; AID 504660, 2011; in the data active = activation above about 30%; also: 0% is about no effect
#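 Tetracycline-induced HEK293 TREx D1 cells, force-coupled to calcium signalling, were dye-loaded with a no-wash calcium kit. Compound was pin-added after a 10 s baseline. Fluorescence was read kinetically at 1 cycle/s for 180 s, with calcium rises flagged as agonism.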
# D1 PAM = Potentiators of Human D1 Dopamine Receptor: qHTS. D(1A) dopamine receptor (Homo sapiens), P21728. HEK293 TREx D1 cells, calcium flux, dopamine EC20 potentiation. potentiation, % at 10 µM. 360,000 tested, 0.036% active; in the data active = potentiation above about 30%; also: 0% is about no effect
# D1 antagonist = Antagonist of Human D 1 Dopamine Receptor: qHTS. HEK293 TREx D1 cells, calcium flux, dopamine EC80; hits give low values. 360,000 tested, 3.2% active. D(1A) dopamine receptor (Homo sapiens), P21728. activity change, negative = inhibition, % at 10 µM; in the data active = activity change below about -30%; also: % is scaled to controls: 0 for no effect and ±100 for the full control effect
#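 Using tetracycline-induced force-coupled D1 Hek293 cells and a calcium dye, signals were followed for 180 s after compound, then for 180 s after EC80 dopamine, to detect inhibitors.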
# The depositor's hits bear a star; ? = inconclusive; . = no result given; ! = not confirmed by another sample. Hits are enriched below; roughly 6% of the tested compounds scored in any of these assays.
SMILES,D3 antag,DRD3 agonist,D1 ag,D1 PAM,D1 antagonist
COc1ccc(/C=C\C(=O)CC(O)(c2ccccc2)C(F)(F)F)cc1 (stereo not drawn),-70*,-12,4,4,-1
C=CCOc1ccc2nnc(C)n2n1,0,-5,7,-3,2
CCOC(=O)c1cnc2c(C)c(Cl)ccc2c1Nc1ccc(S(=O)(=O)Nc2ncccn2)cc1,.,.,3,-5,-39*
Cc1ccc(NS(=O)(=O)c2cccc3nsnc23)cc1C,-18,6,0,-6,-5
Cc1cccc(N2CCN(C(=O)NC3CCCCC3)CC2)c1C,3,-4,33*,0,-41*
CCN(Cc1ccccc1)C(=O)CCCOc1ccccc1,11,-2,5,1,-3
CCCCNc1c(-c2ccc(OC)c(Sc3ccc(OC)cc3)c2)nc2ccccn12,-16,-2,2,2,31
COc1ccc(F)cc1C(=O)C1CCCN(C(=O)c2ocnc2C)C1 (stereo not drawn),1,-4,1,-1,-32*
COc1cc(OC)nc(C(NC(=O)C2CCN(Cc3ccc(Oc4ccccc4)cc3)CC2)c2ccccc2C)n1 (stereo not drawn),-28,-12,.,.,.
COc1ccc(CCC(=O)Nc2c(C)n(C)n(-c3ccccc3)c2=O)cc1,-18,-2,2,-8,-38*
CC(C)(C)NNC(=S)Nc1ccc(S(=O)(=O)N2CCOCC2)cc1,6,32*,3,17,5
CN(C)S(=O)(=O)N1CCN(S(=O)(=O)c2ccc3ccccc3c2)CC1,-20,7,4,-12,-21
CC1(C(=O)NS(=O)(=O)c2cccc(C#N)c2)CCN1C(=O)c1cccc2ccccc12 (stereo not drawn),19,5,.,.,.
CC(=O)N(c1cccc(Br)c1)C1C=CS(=O)(=O)C1 (stereo not drawn),-67*,-15,0,-2,0
S=c1nc(-c2ccccn2)c(-c2ccccn2)n[nH]1,-78*,-11,.,.,.
COc1ccccc1-c1nc(C#N)c(N2CCc3ccccc3C2)o1,11,30,3,8,6
N#C/C(=C/c1ccc(N2CCOCC2)o1)c1nc2ccccc2[nH]1,25,-1,64*,1,7
Cc1ccccc1NC(=O)c1ocnc1C,0,2,1,0,0
O=C(CSc1nc(-c2ccc(F)cc2)cc(C(F)(F)F)n1)NCCc1ccccc1,.,-9,44*,-4,-8
Cc1nc(CN2CCCCC2)c(O)c(=O)[nH]1,0,4,.,.,.
COc1c(Cl)cccc1NC(=O)c1c(NC(=O)Cc2ccccc2)sc2c1CCCC2,.,.,1,-6,5
CN1C(=O)Cc2cc(S(=O)(=O)NCc3ccccc3Cl)ccc21,.,-11,1,-2,-1
O=S(=O)(N/N=C/c1ccc(OC2CSC2)cc1)c1ccccc1,11,6,47*,-5,11
O=C(CCN1C(=O)S/C(=C\c2ccc(F)cc2)C1=O)Nc1ccc(C(=O)O)c(O)c1,19,-8,5,0,2
CC(C)Nc1ncnc2c1ncn2[C@H]1CN(Cc2ccccc2)C[C@@H](CO)O1,3,-5,.,.,.
SMILES,D3 antag,DRD3 agonist,D1 ag,D1 PAM,D1 antagonist
O=C(O)c1ccc(CSc2nnnn2-c2ccc(F)cc2)cc1,-8,5,0,-9,-31*
Cc1ccc2cccc(OC(=O)c3c(F)cccc3Cl)c2n1,9,2,.,.,.
COc1ccc(N=Cc2cc(Cc3ccccc3Cl)cc([N+](=O)[O-])c2O)cc1OC,-96*,-15,4,-10,29
CCOc1ccc(NC(=O)Nc2cccnc2)cc1,7,5,0,1,-2
Cc1c(NC(=O)CN2c3cccc4cccc(c34)S2(=O)=O)c(=O)n(-c2ccccc2)n1C,-16,-15,1,-10,-16
COc1cccc(CNC(=O)c2ccc(-n3c(C)cc4c3CCC(C)C4)cc2)c1 (stereo not drawn),.,-11,-2,-1,-7
Cc1ccc(CNc2oc(-c3ccco3)nc2S(=O)(=O)c2ccccc2)cc1,28,-9,3,4,3
O=C(NC(=S)NCc1ccccc1)c1ccccc1F,-21,-6,5,-5,-14
COc1ccc(-c2noc(N3CCC(C(=O)Nc4ccccc4OC)CC3)n2)cc1,19,4,8,-4,-34*
CCN(CC)c1ccc(/C=C2/SC(=O)N(C(C)C)C2=O)o1,-91*,-7,59*,-2,19
Cc1ccc(S(=O)Cc2nc(-c3ccc(C(=O)NC(C)c4ccccc4)cc3)oc2C)cc1 (stereo not drawn),.,-20,3,2,-5
O=c1[nH]c2ccc(S(=O)(=O)N3CCN(S(=O)(=O)c4c(F)cccc4F)CC3)cc2[nH]c1=O,.,.,2,-7,5
CCOc1ccc(S(=O)(=O)N(CC(=O)NC2CCCC2)c2ccc(F)cc2)cc1,-52*,8,.,.,.
CCOC(=O)Nc1nc(C)c(C(=O)c2ccc(Cl)cc2)s1,19,-7,2,-4,-19
Cc1cccc2sc(N(Cc3cccnc3)C(=O)CCc3ccccc3)nc12,.,-20,56*,6,.
CCOC(=O)c1cc(C)n(CC2CCC(C(=O)Nc3ccccc3OC)CC2)c1C (stereo not drawn),.,-4,0,-1,1
CN(C)CC(C(=O)c1ccccc1)c1ccccc1 (stereo not drawn),-51*,-22,-1,-4,12
CCc1ccc(NC(=O)C2CCCN(S(=O)(=O)c3ccc4c(c3)CCCN4C(C)=O)C2)cc1 (stereo not drawn),16,3,3,-10,-32*!
Brc1ccc(CNc2ccc3ncccc3c2)cc1,13,1,14,-7,-41*
Cn1c(CSCc2ccc(Cl)cc2)nnc1SCC(=O)Nc1nccs1,28,2,19,-9,-49*
COC(=O)c1nc(NC(=O)C(C)(C)C)n[nH]1,11,-2,3,-4,-42*
CNC(=O)COC(=O)c1ccccc1C(=O)c1ccc(Cl)c([N+](=O)[O-])c1,-61*,0,1,-5,-13
Cc1ccc(CN2CCN(C3CCCC3)C(CCO)C2)s1 (stereo not drawn),-51*,-23,3,-5,-23
COc1ccc(S(=O)(=O)N2CCc3ccccc32)cc1[N+](=O)[O-],4,1,9,-5,-22
